# HPGD inh: HPGD (human) dehydrogenase inhibition | P15428 | 150,000 compounds, 4.3% hits | purified HPGD, NADH fluorescence kinetic, PGE2 substrate | Potency, µM, without a hit: top-dose activity change, negative = inhibition, usual class: inhibitors | AID 894; active = well fitted inhibition curve with a large enough effect, not every such curve was filed as active; inconclusive = small, poorly fitted or top-dose-only effect, or another doubt; inactive = no such curve, though single readings can be large or run the other way; also: potency is read from the fitted curve at half-maximal effect
#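 20 nM HPGD preincubated 15 min at room temperature with compound in 50 mM Tris-HCl pH 8, 0.01% Tween 20. Started with 1 mM NAD+ and 30 uM prostaglandin E2; NADH fluorescence (360/450 nm) read 5 times over 30-s intervals, last minus first.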
# 12-hLO inh: inhibitors of human 12-lipoxygenase (ALOX12); P18054; purified 12-hLO, xylenol orange hydroperoxide absorbance; Potency, µM (titrated, usually from 57.1 µM), inactives show at the highest dose activity change, negative = inhibition, actives largely listed as inhibitors; 150,000 compounds, 0.12% hits; AID 1452; also: potency is read from the fitted curve at half-maximal effect; nearly all actives have a fitted effect of over 55% in size
#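 Purified human 12hLO (150 nM), preincubated 15 min with compound, then 40 uM arachidonic acid for 30 min, room temperature, Hepes pH 7.0 with 0.01% Triton X-100. Hydroperoxide detected by ferrous iron/xylenol orange; 573/405 nm absorbance ratio gives reaction progress.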
# aGal spleen mod: inhibits or activates alpha-galactosidase in human spleen homogenate; P06280; Potency, µM (top dose mostly 80 µM), for the others: at the highest dose activity change, negative = inhibition, actives largely listed as inhibitors; AID 2107; 240,000 compounds, 0.008% hits; human spleen homogenate, 4MU-alpha-Gal fluorescence, 40 min;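 also: potency is read from the fitted curve at half-maximal effect; 0% = enzyme with vehicle and -100% = no enzyme basal signal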
#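 qHTS titration in buffer at pH 5.0. Alpha-galactosidase activity in spleen homogenate was measured via 4-methylumbelliferone release from 1 mM fluorogenic substrate after 40 min at 37C and a pH 10 stop. AC50 came from Hill fits of control-normalized data.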
# ALDH1A1 inh: inhibitors of human aldehyde dehydrogenase 1A1. Purified ALDH1A1, NADH fluorescence, propionaldehyde substrate. AID 1030. 220,000 compounds, 7.3% hits. Potency, µM (titrated, usually from 75.3 µM), inactives show top-dose activity, negative = inhibition, actives largely listed as inhibitors. P00352; active = well fitted inhibition curve with a large enough effect, not every such curve was filed as active; inconclusive = small, poorly fitted or top-dose-only effect, or another doubt; inactive = no such curve, though single readings can be large or run the other way;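 also: potency is read from the fitted curve at half-maximal effect; plate controls were no enzyme wells and a reference inhibitor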
# Target sequence (P00352 whole entry, looked up): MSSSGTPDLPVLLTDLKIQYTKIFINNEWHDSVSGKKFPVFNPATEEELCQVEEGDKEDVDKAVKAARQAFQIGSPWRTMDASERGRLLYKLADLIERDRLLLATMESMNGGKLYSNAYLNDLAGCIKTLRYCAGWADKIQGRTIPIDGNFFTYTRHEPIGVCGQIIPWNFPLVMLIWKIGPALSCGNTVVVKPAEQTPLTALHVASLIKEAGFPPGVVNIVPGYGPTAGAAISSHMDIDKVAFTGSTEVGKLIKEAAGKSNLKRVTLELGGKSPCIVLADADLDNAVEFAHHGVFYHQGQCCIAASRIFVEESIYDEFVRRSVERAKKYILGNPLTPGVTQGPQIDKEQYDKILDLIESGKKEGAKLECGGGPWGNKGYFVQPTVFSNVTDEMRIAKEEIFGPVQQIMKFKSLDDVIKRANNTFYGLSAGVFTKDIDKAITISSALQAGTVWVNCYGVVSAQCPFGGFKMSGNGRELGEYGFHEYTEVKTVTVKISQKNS
# GLA inh pH 4.5: inhibitors of human alpha-galactosidase A at pH 4.5; P06280; 230,000 tested, under 10 active; purified enzyme, 4-MU-alpha-Gal fluorescence, pH 4.5; activity change, negative = inhibition, % at 105 µM;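 also: 0% = full activity with enzyme and -100% = basal without enzyme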
# PNC inhibitor: inhibitors of perinucleolar compartment assembly. 140,000 compounds, 3.1% hits. AID 2417. activity change (PNC), negative = inhibition, % at 10 µM. PC3M PTB-GFP, PNC prevalence imaging, 16 h; active compounds read low;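 active = readout at or below -70, meaning at least 70% loss of cells showing the perinucleolar compartment, a nuclear body marking cancer cells; inconclusive = readout between -30 and a set limit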;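 also: plate controls were DMSO wells for no effect and camptothecin positive control wells for full effect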
#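 Compounds are pinned in duplicate onto adhered PC3M cells stably expressing GFP-tagged PTB and incubated 16 h at 37 C. Cells are then fixed, nuclei stained with Hoechst, and PNC-positive cells counted.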
# Starred values were filed as active, the others as inactive; ? = inconclusive; nt = not tested or not shown; [ ] = remark or other dose. In the library only some 10% were active in any assay of this set; here they are far more common. Unless noted, calls follow the shape of the dose curve; as a rule, active = well fitted curve in the direction sought with a large enough effect; inconclusive = small, poorly fitted or top-dose-only effect, or another doubt; inactive = no such curve, though single readings can be large; an effect the other way counts as inactive or inconclusive. Unless noted, % is scaled to controls: 0 for no effect and ±100 for the full control effect.
SMILES,HPGD inh,12-hLO inh,aGal spleen mod,ALDH1A1 inh,GLA inh pH 4.5,PNC inhibitor
Cc1ccc(-c2cc(C(=O)N/N=C/c3c(C)nn(-c4ccccc4)c3C)[nH]n2)cc1,?,9%,-14%,2%,-1,-92*
CC[C@]1(O)C[C@H]2CN(CCc3c([nH]c4ccccc34)[C@](C(=O)OC)(c3cc4c(cc3OC)N(C=O)[C@H]3[C@@](O)(C(=O)OC)[C@H](OC(C)=O)[C@@]5(CC)C=CCN6CC[C@]43[C@H]65)C2)C1,nt,-5%,nt,nt,nt,nt
O=C(c1c(F)cccc1F)N1CCN(c2ccccc2F)CC1,-16%,2%,11%,-5%,6,-82*
COc1ccc(OCCOCCOc2ccc(C)cc2[N+](=O)[O-])cc1,?,-4%,-12%,25µM*,-6,18
Cc1ccsc1C(=O)Nc1ccc2c(c1)OCCO2,32µM*,0%,-2%,0%,6,-17
N#C/C(=C\Nc1ccc(Cl)cc1)S(=O)(=O)c1ccccn1,nt,nt,-2%,nt,4,nt
COc1ccc(NS(=O)(=O)c2ccc(NC(=S)NC(=O)c3cccc(F)c3)cc2)nn1,-21%,?,-2%,?,3,36
Cc1c(N=C2C(=O)Nc3ccccc32)c(=O)n(-c2ccccc2)n1C,-2%,0%,-2%,?,1,19
CC(C)c1[nH]nc2c1C(c1cccc(OC(=O)N3CCOCC3)c1)C(C#N)=C(N)O2 (stereo not given),-14%,-6%,?,22µM*,5,-8
COC(=O)COc1ccc(NC(=O)C2CCCO2)cc1 (stereo not given),16µM*,0%,9%,?,-5,-15
Cc1nnc(OC(C)C)c2nn(-c3ccccc3F)c(C)c12,-3%,6%,6%,2%,5,1
Cc1nn2c(-c3ccccn3)ccnc2c1Cl,nt,nt,1%,9%,-2,nt
CN(C(=O)CSc1nc2cc(C(=O)O)ccc2c(=O)n1Cc1ccccc1)C1CCS(=O)(=O)C1 (stereo not given),nt,nt,6%,-2%,-2,nt
COCCCn1c(SCC(=O)OC2CCCCC2)nnc1-c1ccco1,-11%,-1%,5%,?,-19,5
Cc1ccc(-n2nc(C)c3c2OC(N)=C(C#N)C3c2ccco2)cc1 (stereo not given),?,-20%,0%,1.6µM*,-5,-8
O=C1NC(=S)N/C1=C/c1cccc([N+](=O)[O-])c1O,-27%,-10%,-16%,22µM*,-26,61
O=S(=O)(Cc1cc(Oc2ccccc2)nc(-c2ccccc2)n1)c1ccccc1,-15%,-8%,3%,4%,3,-102*
CCOc1ncccc1C(=O)OCC(=O)N1CCc2ccccc21,nt,nt,-14%,7.9µM*,-9,nt
CCOC(=O)c1ccc(NC(=O)CSc2nc3sc(C(=O)O)c(C)c3c(=O)[nH]2)cc1,nt,nt,0%,14µM*,2,nt
O=C(Nc1ccccc1N1CCN(C(=O)c2ccccc2)CC1)c1cccc(Cl)c1,nt,nt,4%,nt,3,nt
Cc1ccccc1C=Nc1ccccc1C(N)=O,?,4%,-4%,?,-10,-86*
c1ccc(-c2nnc3sc(CN4CCc5ccccc54)cn23)cc1,11µM*,-11%,4%,?,6,143
Cc1scc(-c2n[nH]c(=S)n2Cc2ccccc2)c1C,?,-1%,1%,-10%,-1,-28
CCc1cc(C(=O)NNC(=S)Nc2cccc(C)c2)cs1,-8%,-4%,1%,?,-6,?
Cc1ccc(NC(=O)c2ccc3c(c2)C(=O)N(CC2CCCO2)C3=O)cc1C (stereo not given),nt,nt,1%,3.2µM*,-3,nt
SMILES,HPGD inh,12-hLO inh,aGal spleen mod,ALDH1A1 inh,GLA inh pH 4.5,PNC inhibitor
Cc1ccc(S(=O)(=O)NNC(=O)c2cccs2)c(C)c1,2%,-1%,-3%,3%,-3,-8
CCOc1cc([N+](=O)[O-])c2nc(N)sc2c1,nt,nt,-1%,nt,-9,nt
O=C(CSc1ccccc1C(=O)O)NC1CCCCCC1,nt,nt,9%,nt,-19,nt
Cc1ccc(OCC(=O)c2ccc(Cl)s2)c([N+](=O)[O-])n1,nt,nt,?,2.2µM*,7,nt
CC(C)OCCCNc1ncc2c(n1)CC(c1ccc(N(C)C)cc1)CC2=O (stereo not given),-17%,-2%,-8%,8.9µM*,1,24
S=C(NCCc1ccccc1)Nc1ccccn1,-5%,?,4%,3.2µM*,5,11
CC(C)(C)C(=O)COc1ccccc1[N+](=O)[O-],nt,nt,1%,20µM*,2,nt
CN(C)S(=O)(=O)Oc1cccc(C(=O)Nc2ccccc2Cl)c1,-28%,-14%,0%,?,-1,15
C=CCn1c(C)cc(C2=NNC(=NCc3ccccc3)SC2)c1C,nt,nt,-6%,?,-13,nt
O=C(OCn1nnc2ccccc2c1=O)C1CCN(S(=O)(=O)c2cccs2)CC1,-8%,0%,7%,4%,-28,-100*
O=[N+]([O-])c1ccc(-c2nnc(-c3ccccc3)c(NCCCO)n2)cc1,-18%,0%,2%,?,-5,-85*
COc1ccc(C(=O)NC(=S)Nc2cccnc2)cc1[N+](=O)[O-],nt,nt,5%,22µM*,7,nt
Cc1cccc2nc(-c3cccc(NC(=O)Cc4ccccc4)c3)cn12,-24%,1%,-9%,?,1,-109*
CCN(CCCNC(=O)COc1cc(=O)n(CC)c2ccccc12)c1ccccc1,-12%,1%,-18%,1%,-18,-100*
CCSc1nc2ccccc2c(=O)n1CCc1ccc(OC)c(OC)c1,nt,nt,-2%,nt,0,nt
COc1ccccc1C(=O)NC(=S)N1CCc2ccccc21,nt,nt,-12%,14µM*,1,nt
CCc1cc2ccccc2nc1SCC(=O)N1CCN(C(=O)c2ccco2)CC1,-13%,-8%,10%,-14%,0,-19
CCOC(=O)C(=O)C1=C(N2CCOCC2)/C(=C\c2ccc(F)cc2)CC1,-12%,5%,-2%,13µM*,-2,-4
Cc1ccc(NC(=S)N(C)C)cc1C,nt,nt,-3%,nt,3,nt
CCOc1cc(/C=N/NC(=O)Cn2nc([N+](=O)[O-])cc2C)cc(Br)c1OCc1ccccc1F,-19%,-3%,-1%,0%,3,39

# High-throughput results from PubChem BioAssay.
